Experimental data published in PubChem BioAssay AID1868 (National Center for Advancing Translational Sciences (NCATS), 2009).
Among all 270,000 compounds or so, about 20 (0.007%) were called active. Calls come from the whole dose curve; as a rule, active = well fitted inhibition curve with a large enough effect; inconclusive = small, poorly fitted or top-dose-only effect, or effect the other way; inactive = flat fitted curve, though single readings scatter. A selection follows.

What follows are compounds tested against Galactokinase (Homo sapiens) (UniProt P51570) (assay: qHTS Assay for Inhibitors of Human Galactokinase (GALK)). Settings: Purified GALK, Kinase-Glo residual ATP luminescence; series mostly up to 57.5 µM; activity change, negative = inhibition: at the top concentration.
From the text: NIH Molecular Libraries Probe Production Centers Network [MLPCN] NIH Chemical Genomics Center [NCGC] MLPCN Grant: R03 MH085689-01 Assay Submitter (PI): Kent Lai (University of Utah School of Medicine, 50 N Mario Capecchi Drive, Salt Lake City, UT 84132) NCGC Assay Overview: Inherited deficiency of galactose-1-phosphate uridyltransferase (GALT) can result in a potentially lethal disorder called Classic Galactosemia (OMIM 230400). Several lines of evidence indicate that an elevated level of galactose-1-phosphate (gal-1-p), the product of galactokinase (GALK), is a major, if not sole, pathogenic mechanism in patients with classic galactosemia. Therefore, finding inhibitors of GALK is a potential novel therapy for this inherent metabolic disease and is the long term goal of this project. GALK (provided by the assay submitter) was assayed using ATP and D-(+)-Galactose (Sigma-Aldrich cat# G0750) as substrates. Promega Kinase-Glo Plus (cat# V3774) technology was used to detect the residual ATP following kinetic reaction. Briefly, the Kinase-Glo Plus contains Ultra-Glo [2] luciferase and D-luciferin which generates a bioluminescence signal from the remaining ATP.
NCGC Assay Protocol Summary: Three uL/well of ATP-buffer solution (35 uM ATP, 20mM HEPES pH8.0, 5 mM MgCl2, 60 mM NaCl, 1 mM DTT, 0.01% BSA final concentration) was dispensed into 1536-well, assay plates (Greiner, solid white medium-binding plates) with Aurora Discovery BioRAPTR Flying Reagent Dispenser (FRD; Beckton-Dickenson). Compound solution (23 nL) was transferred to the assay plate using the Kalypsys 1536-pin tool. One uL/well GALK-galactose solution (5 nM GALK, 100 uM galactose, 20 mM HEPES pH8.0, 5 mM MgCl2, 60 mM NaCl, 1 mM DTT, 0.01% BSA final concentration) was then added using the FRD yielding a total kinase reaction volume of 4 uL/ well. After 1 hour of room temperature incubation, 4 uL Kinase-Glo Plus reagent was added for a final assay volume of 8 uL/ well. Luminescence was detected with the ViewLux plate reader (Perkin Elmer, Waltham, MA) after 10 min incubation using a 1 sec exposure time and 2x binning.
% is set by controls: 0 for no effect and ±100 for the full control effect.

Sequence of Galactokinase (Homo sapiens) (P51570 whole entry, looked up): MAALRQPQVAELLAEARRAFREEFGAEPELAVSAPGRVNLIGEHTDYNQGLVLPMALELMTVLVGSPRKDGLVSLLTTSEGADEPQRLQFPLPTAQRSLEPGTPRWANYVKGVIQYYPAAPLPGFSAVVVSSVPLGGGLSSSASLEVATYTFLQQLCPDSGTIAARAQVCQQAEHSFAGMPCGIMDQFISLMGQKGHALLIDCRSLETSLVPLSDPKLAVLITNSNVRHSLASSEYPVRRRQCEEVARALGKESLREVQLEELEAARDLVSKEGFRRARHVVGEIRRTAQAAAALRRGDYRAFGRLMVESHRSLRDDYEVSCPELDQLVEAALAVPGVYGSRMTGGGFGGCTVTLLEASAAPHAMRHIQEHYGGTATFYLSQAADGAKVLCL

Activity change, negative = inhibition, inactive:
CC(C)=CCN1CCN(CCCc2ccccc2)CC1CCO (stereo not drawn) 3.23%
O=C(Nc1ccc(C2CC2(Cl)Cl)cc1)c1cccc([N+](=O)[O-])c1 (stereo not drawn) 0.976%
COc1ccccc1/C=C/C(=O)NC(=S)N1CCOCC1 -1.25%
COC(=O)c1ccc(COc2ccc(/C=C/C(=O)c3ccc(OC)c(CSCC(=O)O)c3)cc2OC)cc1 -6.55%
COc1ccc(NC(=O)CCCC2CCCCC2)c(OC)c1 -2.48%
O=c1c2ccccc2ncn1CCCCOc1ccccc1F 1.26%
Brc1ccccc1/C=N/Nc1nc2ccccc2o1 -2.18%
COc1ccc(OC)c(NC(=O)Cc2cccs2)c1 -3.6%
CC(CN1CCOCC1)OC(=O)c1ccc(C(C)(C)C)cc1 (stereo not drawn) 5.88%
O=C(CNC(=O)c1ccc(F)cc1)c1ccccc1 7.94%
CCOC(=O)C(Cc1ccc(N)cc1)N1C(=O)c2ccccc2C1=O (stereo not drawn) -2.49%
COc1ccccc1N1CCN(/N=C/c2ccc(O)cc2O)CC1 0.0195%
CC(=O)N[C@@H](C)C(=O)N1CCC(n2nccc2NC(=O)CCCc2ccccc2)CC1 -8.5%
COc1ccc(C(=O)NCCSc2ccccc2C)cc1 2.87%
CCOCc1nnc(NC(=O)CCS(=O)(=O)Cc2ccccc2)s1 17.2%
CCC(=O)Nc1ccc(-c2ccc(N3CCCCC3)nn2)cc1 6.79%
COc1ccc(-c2csc3ncnc(N4CCN(S(=O)(=O)c5ccccc5C#N)CC4)c23)cc1 -1.81%
CC(=O)Nc1ccc(S(=O)(=O)Nc2cc(C)cn(Cc3ccc(C)cc3)c2=O)cc1 -2.01%
COc1ccc(CN2CCCC(N3CCc4ccccc4C3)C2)c(O)c1 (stereo not drawn) 3.61%
CC1CCN(S(=O)(=O)c2ccc3c(c2)n(C)c(=O)n3C)CC1 1.48%
Cc1ccccc1Nc1nc(-c2cccnc2)cs1 4.19%
CC1=NN(C(N)=S)C(=O)C1N=Nc1cc(Cl)ccc1Cl (stereo not drawn) -1.93%
CC(C)(C)c1ccc(SCCc2ccncc2)cc1 2.38%
O=C(/C=C/c1ccc([N+](=O)[O-])o1)NNC(=O)c1ccc(F)cc1 4.88%
CC(C)(C)C(=O)NC1CC2CCCC(C1)N2C(=O)Nc1ccccc1F (stereo not drawn) -7.57%
Cc1cc(C)c2nc(N(CCN(C)C)C(=O)/C=C/c3cccs3)sc2c1 0.912%
COc1ccc(C(=O)O/N=C(\N)c2ccccn2)cc1[N+](=O)[O-] 4.35%
CS(=O)(=O)N1CCN(C(=O)CSc2ccccc2)CC1 1.25%
CCC(C)c1ccc(NC(=S)N2CCCC2)cc1 (stereo not drawn) -5.24%
O=C(CN1CCN(c2cccc(Cl)c2)CC1)Nc1ccc(S(=O)(=O)N2CCOCC2)cc1 6.53%
CCc1ccccc1NC(=O)c1ccc2snnc2c1 3.35%
CN(c1ccc(O)cc1)c1nc(-c2cccnc2)cs1 4.72%
Cc1ccc(C(=O)Nc2nnc(C3=COCCO3)o2)cc1C 1.42%
CCN1CCN(c2sc(S(C)(=O)=O)nc2S(=O)(=O)c2ccc(Cl)cc2)CC1 -4.5%
Cc1cccc(Nc2nc(-c3ccccc3)cs2)n1 -8.33%
COc1ccc(/C=C(\C#N)c2c[nH]c3ccccc23)cc1 -9.3%
COc1ccc(CCc2nc(-c3cccs3)no2)cc1 8.36%
O=C(Nc1ncc([N+](=O)[O-])s1)C1COc2ccccc2O1 (stereo not drawn) -1.73%
COCCN1C(=O)N(c2ccc(Cl)cc2)C(=O)C1CC(=O)Nc1cc(OC)cc(OC)c1 (stereo not drawn) -3.36%
Cc1c(C)n(Cc2ccc(Cl)cc2)c2ccc(C(=O)NCCCN3CCOCC3)cc12 0.0996%
Cc1cccc2sc(N(CCCN(C)C)C(=O)CCS(=O)(=O)c3ccccc3)nc12 -3.45%
O=C(c1ccco1)N1CCN(C(=O)c2cc(-c3ccccc3F)no2)CC1 -2.53%
CCOC(=O)c1csc(CCNC(=O)c2oc3c(Cl)cc(C)cc3c2C)n1 1.74%
COc1ccc(NC(=O)C/C(C)=N/NC(=O)c2cnccn2)cc1Cl -0.29%
COc1ccc(/C=N/Nc2ccccc2C(=O)O)cc1 9.98%
Cc1ccc(CNC(=O)C(=O)c2cn(CC(=O)N3CCOCC3)c3ccccc23)cc1 4.39%
COc1ccc(C)cc1N(CC(=O)N1CCCC1)S(=O)(=O)c1ccccc1 -1.96%
CC(c1ccccn1)N(C)C(=O)c1ccc2nc(Cc3cccc(Cl)c3)oc2c1 (stereo not drawn) -5.08%
COc1ccc(OC)c(/C(C)=N\NC(=O)c2cc3cc(Cl)ccc3n2C)c1 -6.12%
O=C(O)c1ccccc1NC(=O)c1ccccc1-c1ccccc1C(=O)O -2.67%
CCS(=O)(=O)Nc1ccc(C(=O)NCCSc2ccccc2)cc1 1.48%
O=C(NCCc1ccc(Cl)cc1)c1cccc(N2CCCC2=O)c1 3.57%
Cc1cc(=O)n2nc(N3CCCC(C(=O)NCc4ccc(Cl)cc4)C3)sc2n1 (stereo not drawn) -5.56%
Cc1ccc(C)c(S(=O)(=O)N2CCCOC2CNC(=O)C(=O)NC2CCCCC2)c1 (stereo not drawn) 6.08%
COc1ccc(C(=O)CCc2ccccc2O)c(OC)c1 -3.17%
O=C(/C=C/c1ccco1)NC(=S)N1CCCCC1 3.47%
CN(Cc1cnccn1)C(=O)c1cc(COc2cccc(C(F)(F)F)c2)on1 -2.79%
O=C(N/N=C/c1c[nH]c2ccccc12)c1ccccc1O 1.38%
Oc1ccccc1C1=NN(c2ccccc2)C(c2ccccc2)C1 (stereo not drawn) -5.98%
CCCN1CCn2c3c(c4cc(Br)ccc42)CCCC31 (stereo not drawn) -0.0592%
COC(=O)c1cc(NS(=O)(=O)c2ccc3c(c2)c(=O)n(C)c(=O)n3C)cc(C(=O)OC)c1 1.26%
CC(=O)c1ccc(S(=O)(=O)NCc2nnnn2-c2ccccc2)cc1 0.831%
COc1cccc2[nH]c(C(=O)NCCc3ccccc3)cc12 -0.172%
Cc1cccnc1CC(C)NC(=O)c1cc(COc2cncc(Cl)c2)on1 (stereo not drawn) -6.26%
COc1ccc(N2CCN(C(=O)c3cccs3)CC2)cc1 -4.72%
Cc1onc(C(=O)Nc2ccc3c(c2)OCO3)c1[N+](=O)[O-] 1.31%
C/C(=N\Nc1nncc2ccccc12)c1ccc(Cl)c([N+](=O)[O-])c1 7.54%
CC(=O)c1ccc(NC(=O)CCNS(=O)(=O)c2cc(Br)cnc2N)cc1 2.1%
COc1ccccc1CCNC(=O)c1c(C)nn(CC(C)C)c1Cl -1.77%
Cn1c(NC(=O)c2ccccc2)nc2ccccc21 -2.69%
C=CCNC(=S)/N=c1/ccccn1Cc1ccccc1 -0.384%
CCCCc1nc2cc(C(=O)N3CCCCC3CCO)ccc2o1 (stereo not drawn) 6.68%
COc1cccc(OCc2cc(C(=O)N3CCN(C(=O)c4ccco4)CC3)no2)c1 -2.07%
CCOc1ccc(C2C(C#N)=C(N)N(N(C)C)C3=C2C(=O)CCC3)cc1 (stereo not drawn) -0.497%
CC(=O)c1cccc(NC(=O)CN2C(=O)c3cccnc3Oc3ccc(Cl)cc32)c1 5.43%
O=C(CN1CCN(S(=O)(=O)c2cc(Cl)ccc2Cl)CC1)c1ccc(O)c(O)c1 -1.85%
COc1ccccc1CCCNC(=O)C1CCC(=O)N(CCN2CCOCC2)C1 (stereo not drawn) 2.97%
COc1ccc(CCNCc2c(-c3ccccc3)n(C)c3ccccc23)cc1 0%
CCn1nnnc1SCC(=O)Nc1ccc(N(C)C)cc1 -1.06%
O=C(CN1CCCCCC1)Nc1ccc(Br)cc1[N+](=O)[O-] 3.02%
COCCNC(=O)c1ccc2nc(Cc3ccc(OC)c(OC)c3)oc2c1 -3.43%
CCOc1ccc(C(=O)CCN2CCOCC2)cc1 0.333%
O=C(c1cc(COc2ccc(F)c(F)c2)on1)N1CCOCC1 -0.905%
Cc1cc(Br)ccc1NC(=S)NC1CCCC1 0.741%
CC(C)c1ccc(NC2CCCN(C(=O)c3ccncc3)C2)cc1 (stereo not drawn) -8.23%
CC(=O)c1ccc(OC(=O)N2CCOCC2)cc1 4.87%
CCC(=O)Nc1ccc2nn(-c3ccc(F)cc3)nc2c1 4.14%
C=CCc1cccc(/C=N/NC(=O)COc2ccc(-n3cnnn3)cc2)c1O 5.18%
O=C(Cc1cccs1)Nc1ccc([N+](=O)[O-])cc1 0%
COc1ccc(N2CCN(C3CCCCC3NS(=O)(=O)c3ccccc3)CC2)cc1 (stereo not drawn) -1.23%
CN(C)CCCNC(=S)N1CCC(c2nc3ccccc3[nH]2)CC1 -1.51%
COc1ccc(OCc2cc(C(=O)NCC3(C)COC3)no2)c(Cl)c1 2.54%
O=C(N/C(=C\c1ccc([N+](=O)[O-])cc1)C(=O)N1CCCCC1)c1ccco1 11%
c1ccc(-c2ccc(OCCN3CCOCC3)cc2)cc1 -2.01%
COc1cc(C(=S)N2CCOCC2)cc(OC)c1OC(=O)c1ccc([N+](=O)[O-])cc1[N+](=O)[O-] -6.41%
Cc1ccc(-c2noc(C3CCCN(C(=O)c4cccc(Cl)c4)C3)n2)o1 (stereo not drawn) 4.59%
C/C(=N\NC(=O)c1ccoc1C)c1ccccc1O 3.18%
Cc1ccc(CNC(=O)C(=O)c2cn(CC(=O)N3CCCC3)c3ccccc23)cc1 -2.55%
